{
  "source": "the OligoGym collection",
  "data": [
    {"target": "OSR1", "assay": "pooled miR-30 sensor sort-seq; sequence = guide strand", "conditions": "shRNA", "values": [
      {"sequence": "TTGAGCGCTGGAACGCTGCCTC", "sensor-assay potency score (higher = more potent)": -0.183},
      {"sequence": "TTGTAGGACTTGGTGAAGTGGC", "sensor-assay potency score (higher = more potent)": -0.656},
      {"sequence": "TTTGGAGTGAATATATCTGTGG", "sensor-assay potency score (higher = more potent)": -0.758}
    ]},
    {"target": "OTOL1", "assay": "pooled miR-30 sensor sort-seq; sequence = guide strand", "conditions": "shRNA", "values": [
      {"sequence": "TCTTTTGACACCTCAAGCCAGA", "sensor-assay potency score (higher = more potent)": -0.531},
      {"sequence": "TGAACTGCTTCTTATTCTGGGC", "sensor-assay potency score (higher = more potent)": -0.752},
      {"sequence": "TTGTCCTTTCACTCCTCCCAAA", "sensor-assay potency score (higher = more potent)": -1.46},
      {"sequence": "TTGAACTGCTTCTTATTCTGGG", "sensor-assay potency score (higher = more potent)": 0.431},
      {"sequence": "TTCTCTGGACTTGAACTGCTTC", "sensor-assay potency score (higher = more potent)": -0.336},
      {"sequence": "TTGCTATTGTGTTCATACCAGC", "sensor-assay potency score (higher = more potent)": -1.39},
      {"sequence": "TTTCTCTGGACTTGAACTGCTT", "sensor-assay potency score (higher = more potent)": -0.0808},
      {"sequence": "TAGGAAAAAACATATGTCCCAG", "sensor-assay potency score (higher = more potent)": -0.389},
      {"sequence": "TTTGGTAATTGGTTCTGCCATT", "sensor-assay potency score (higher = more potent)": -0.925},
      {"sequence": "TTCCATTCCACTGTCTCCTTTG", "sensor-assay potency score (higher = more potent)": -0.205},
      {"sequence": "TAGAGCAGTTAAACTTCCCAGT", "sensor-assay potency score (higher = more potent)": -0.7},
      {"sequence": "TTGGTCATTATAGAGAATCTTT", "sensor-assay potency score (higher = more potent)": -0.546}
    ]},
    {"target": "OTOP1", "assay": "pooled miR-30 sensor sort-seq; sequence = guide strand", "conditions": "shRNA", "values": [
      {"sequence": "TTGCAGACTGTGACCACCCGAA", "sensor-assay potency score (higher = more potent)": 0.116},
      {"sequence": "AAGCACAGCAGGTCGCTCTTGC", "sensor-assay potency score (higher = more potent)": 0.0599},
      {"sequence": "TTGCAGAGGAACAAGAAGGCTG", "sensor-assay potency score (higher = more potent)": -0.195},
      {"sequence": "TTGAACTGCATCTTCTGGTGCT", "sensor-assay potency score (higher = more potent)": 0.911},
      {"sequence": "TGATACTCTATGTTGAAGGGGT", "sensor-assay potency score (higher = more potent)": 0.574},
      {"sequence": "AAACAATGTGATACTACCGCGC", "sensor-assay potency score (higher = more potent)": -0.348},
      {"sequence": "TTGAGTTGGTGCTTTGACTCAT", "sensor-assay potency score (higher = more potent)": 0.454},
      {"sequence": "TAGAACATGATGAGTGCCGACT", "sensor-assay potency score (higher = more potent)": -0.938},
      {"sequence": "TTGGTGCTTTGACTCATTGAGG", "sensor-assay potency score (higher = more potent)": -1.32},
      {"sequence": "AAAACTGTTGTTATGTTCCCAA", "sensor-assay potency score (higher = more potent)": -0.801},
      {"sequence": "TTCCTCAGGACTTTTCTCTTGG", "sensor-assay potency score (higher = more potent)": 0.566},
      {"sequence": "TCGTCTATCCTGTAAATCCGGA", "sensor-assay potency score (higher = more potent)": -0.834}
    ]},
    {"target": "OTOP2", "assay": "pooled miR-30 sensor sort-seq; sequence = guide strand", "conditions": "shRNA", "values": [
      {"sequence": "TAGAAGAGGATCCAGAGCGTTG", "sensor-assay potency score (higher = more potent)": -1.26},
      {"sequence": "AAGCAGACAATGTTGAAGCTGT", "sensor-assay potency score (higher = more potent)": 0.428},
      {"sequence": "TCCACCTCCACTGTGTTGCTGA", "sensor-assay potency score (higher = more potent)": -0.748},
      {"sequence": "TTGGTGCACAGATTCATCCACC", "sensor-assay potency score (higher = more potent)": -1.03},
      {"sequence": "TAGAAATCCACCTCCACTGTGT", "sensor-assay potency score (higher = more potent)": 0.657},
      {"sequence": "TCGATGATAAACATGTTCTGGA", "sensor-assay potency score (higher = more potent)": 0.252},
      {"sequence": "TTGCCAGCAGCATCATCGCAGT", "sensor-assay potency score (higher = more potent)": -1.22},
      {"sequence": "TTGAACCTCGTAGATGATGAAG", "sensor-assay potency score (higher = more potent)": -1.6},
      {"sequence": "TAGATGACCAGGGCCTGCCTGG", "sensor-assay potency score (higher = more potent)": -1.42},
      {"sequence": "TTGGTGGTGAGTGTGAACATGA", "sensor-assay potency score (higher = more potent)": -0.459},
      {"sequence": "TTCCACATGACATACAGCATGG", "sensor-assay potency score (higher = more potent)": -1.01},
      {"sequence": "ATCCACAGAATGACATTGCAGA", "sensor-assay potency score (higher = more potent)": -0.488}
    ]}
  ]
}
